From PubChem BioAssay
ATXN2 expr inh – reduces ATXN2 reporter expression in HEK-293 cells; Potency, µM (highest dose often 57 µM), for inactives: at the top dose activity change, negative = inhibition, usual class: inhibitors; AID 1745845; actives 0.72% (n = 360,000); HEK-293 ATXN2-luciferase reporter, luminescence, 24 h; also: % is scaled to controls: 0 for no effect and ±100 for the full control effect; nearly all actives have a fitted effect of over 55% in size
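qHTS (up to 57 uM final) was run with 24 h compound exposure of reporter cells at 37 °C. Each well was multiplexed: SteadyGlo luminescence measured ATXN2-luciferase expression after a fluorogenic Gly-Phe-AFC viability readout (25 uM final).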
ATXN viability – reduces viability in counter-screen for ATXN expression inhibitors; AID 651635; actives 0.49% (n = 400,000); S2 cells (HEK-293 line with an ATXN2-luciferase reporter) viability, CellTiter-Fluor protease fluorescence, 24 h; Potency, µM (highest dose often 56.7 µM), usual class: cytotoxic; also: nearly all actives have a fitted effect of over 40% in size
DT40 TDP1 CPT – DT40-hTDP1 cell growth loss with CPT | chicken DT40 Tdp1-/-;hTDP1 cells + 20 nM CPT, ATP luminescence, 48 h | Potency, µM (titrated, usually from 46.2 µM), for inactives: at the highest dose activity change, negative = growth inhibition, most hits filed as inhibitors | actives 12% (n = 420,000); also: % is scaled to controls: 0 for no effect and ±100 for the full control effect; nearly all actives have a fitted effect of over 55% in size
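Chicken DT40 Tdp1-/- cells complemented with human TDP1, 400 cells/well, exposed to compounds plus 20 nM camptothecin for at least 48 h at 37 C; viability read as ATP content by CellTiter-Glo luminescence.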
TGFb inhibitor – TGF-b pathway inhibition; HepG2 CAGA-GFP TGF-b/SMAD3 reporter, GFP fluorescence, 18 h; TGF-beta stimulated, 500 pg/mL final; Potency, µM (titrated, usually from 46.1 µM), for the others: at the top dose activity, negative = inhibition, most hits filed as inhibitors; actives 1.2% (n = 410,000); also: % is scaled to controls: 0 for no effect and ±100 for the full control effect; nearly all actives have a fitted effect of over 65% in size
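Smad-responsive CAGA-GFP expression was quantified in HEPG2 cells exposed to compounds and 500 pg/mL final TGF-beta for 18 h at 37 degrees C; unstimulated wells defined full inhibition.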
DT40 TDP1 no CPT – qHTS for Inhibitors of human tyrosyl-DNA phosphodiesterase 1 (TDP1): qHTS in cells in absence of CPT; DT40 Tdp1-/- hTDP1 cells, no CPT, ATP luminescence, 48 h; Potency, µM (titrated, usually from 46.2 µM), for inactives: top-dose activity change, negative = growth inhibition, actives largely listed as inhibitors; actives 15% (n = 420,000); also: % is scaled to controls: 0 for no effect and ±100 for the full control effect; nearly all actives have a fitted effect of over 55% in size
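DT40 Tdp1-/-;hTDP1 cells, no CPT (DMSO vehicle only), 400 cells/well; compounds pin-transferred; ≥48 hr, 37 °C; CellTiter-Glo 30 min RT dark, luminescence read.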
HepG2 viability – counter-screen for TGF-b inhibitors: cytotoxicity in HepG2 cells. Potency, µM (series often up to 46.1 µM), for the others: at the highest dose activity change, negative = cytotoxicity, hits mostly cytotoxic. HepG2 CAGA-GFP viability, ATP luminescence, 18 h. actives 0.76% (n = 410,000)
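CellTiter-Glo luminescence gave cytotoxicity after 18 hours at 37 degrees C. The cells were HepG2 CAGA-GFP in 1% FBS DMEM, stimulated with 500 pg/mL TGF-beta after compound addition. %Activity was normalised to no-cell wells (complete cell-killing) and DMSO (no toxicity), and curves were fitted and classified.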
The depositor's hits bear a star; i = inactive; ? = inconclusive; / = not tested or not shown; [ ] = remark or other dose. Most compounds without a hit are left out; they make up all but 17% or so of the library. Calls follow the shape of the dose curve; as a rule, active = well fitted curve in the direction sought with a large enough effect; inconclusive = small, poorly fitted or top-dose-only effect, or another doubt; inactive = no such curve, though single readings can be large; an effect the other way counts as inactive or inconclusive. Potency is read from the fitted curve at half-maximal effect.

SMILES | ATXN2 expr inh | ATXN viability | DT40 TDP1 CPT | TGFb inhibitor | DT40 TDP1 no CPT | HepG2 viability
Cc1cc(C)cc(N2C(=O)CC(Sc3nnnn3-c3ccccc3)C2=O)c1 (stereo not given) | ? | ? | 2.59µM* | -9.6% | 5.17µM* | -95.1%
COc1cc(OC)c(NC(c2nnc(-c3ccccc3)o2)c2ccc(F)cc2Cl)cc1Cl (stereo not given) | 1.8% | i | ? | -40.3% | 18.4µM* | -10.0%
CC1CN(c2ccccc2)CCN1Cc1nc(Cc2ccccc2)no1 (stereo not given) | 22.3% | i | 2.7% | 19.5% | -0.7% | -5.6%
CC(C)CCCN1C(N(C)C)=NC[C@@H]1Cc1ccccc1 | -20.7% | i | 20.6µM* | 8.1% | 20.6µM* | 3.1%
COc1ccc(NC(=O)Nc2ccccc2OCc2cc(=O)n3ccccc3n2)c(OC)c1 | / | / | ? | -3.4% | ? | -16.4%
O=C1CC(=O)Nc2cc(S(=O)(=O)N3CCOc4ccc(Cl)cc43)ccc2N1 | -10.2% | i | ? | 14.7% | ? | -5.7%
CCN(CC)S(=O)(=O)c1cc(NC(=O)COC(=O)Cn2cnc3ccccc32)ccc1C | 0.5% | i | -24.4% | -2.9% | 1.1% | -18.6%
O=C(NCc1ccccc1)c1cc(C2CCCCN2S(=O)(=O)c2ccccc2)on1 (stereo not given) | 3.9% | i | ? | -4.1% | 25.9µM* | 4.2%
Cc1cccc(NC(=O)c2ccc3c(O)c(S(=O)(=O)c4ccccc4)c(=O)[nH]c3c2)c1C | -3.0% | i | 4.8% | ? | 6.1% | -12.8%
Cc1ccc(S(=O)(=O)CCC(=O)Nc2sccc2C#N)cc1 | 6.4% | i | ? | -22.4% | 20.6µM* | 0.0%
COc1ccccc1/C=C/CN1CCCC(CCC(=O)NCc2ccccc2F)C1 (stereo not given) | -15.9%[11.3 µM] | i | 18.4µM* | -17.5% | 20.6µM* | -33.8%
Cc1nc(N2CCN(c3ccccn3)CC2)c2c(C)c(C(=O)Nc3ccc(F)cc3F)sc2n1 | ? | ? | 16.4µM* | -23.9% | 13µM* | -4.7%
O=C(NCc1ccccc1CN1CCCC1)c1ccc(S(=O)(=O)Nc2ccccc2F)cc1 | / | i | -28.7% | -25.0% | ? | -14.7%
CCOc1cc(C2C(C(N)=O)=C(C)Nc3ncnn32)cc(Br)c1O (stereo not given) | 1.0% | i | 2.6% | 4.9% | 4.9% | 4.5%
O=C(NCc1ccccc1)c1ccc(NC(=O)c2ccccc2F)cc1 | -7.0% | i | -5.0% | 17.3% | 6.0% | 6.9%
O=[N+]([O-])c1ccc(N2CCN(c3ccccc3O)CC2)c(Cl)c1 | 18.4% | i | 20.6µM* | 0.0% | 23.1µM* | -23.8%
COc1ccc(-c2oc(NC(=O)CCl)c(C#N)c2-c2ccc(OC)cc2)cc1 | 17.8µM* | / | 6.51µM* | -18.5% | 5.17µM* | 12.6µM*
Cc1ccccc1S(=O)(=O)NNC(=O)C(=O)NNc1ccccn1 | -19.5% | i | ? | 2.8% | 23.1µM* | 16.4%
S=c1[nH]nc(-c2ccccc2Cl)n1/N=C/C=C/c1ccco1 | -0.5% | i | 0.8% | 16.6% | -25.9% | 28.8%
CCC(C)NC(=O)C1CCN(S(=O)(=O)N2CCC3(CC2)OCCO3)CC1 (stereo not given) | / | i | -17.5% | 8.0% | 11.2% | 12.6%
Cc1ccc(Nc2nc(N)c([N+](=O)[O-])c(N3CCC(C)CC3)n2)cc1C | ? | ? | ? | -7.3% | ? | 7.2%
